Where a name gives a salt, the structure may show the parent alone. ± gives the standard deviation.
Each compound was assayed on Danio rerio Tg(wt1b:EGFP) embryo, pronephros (assay: glomerular separation, fold change vs DMSO control; higher = glomeruli further apart (abnormal)). Conditions: 25 µM; exposure: 24-48 hpf.
Method in brief: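 Dechorionated Tg(wt1b:EGFP) zebrafish embryos were exposed to 25 μM compound in 0.5% DMSO, HEPES-buffered E3 with 0.003% PTU, from 24 to 48 hpf at 28.5°C. Pronephroi were imaged dorsally in agarose-filled 96-well plates (470 nm, 10 z-slices). On maximum projections, 16 reference points were set manually in Fiji and a macro computed distances and angles. Values more than 2 SD from the feature mean were excluded. Each feature is a fold change relative to the mean of same-day DMSO controls.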

SMILES	glomerular separation
CCN1CCN(C(=O)N[C@@H](C(=O)N[C@@H]2C(=O)N3C(C(=O)O)=C(CSc4nnnn4C)CS[C@H]23)c2ccc(O)cc2)C(=O)C1=O [Cefoperazone dihydrate]	1.2 ± 0.23
CN(C)/N=N/c1[nH]cnc1C(N)=O [Dacarbazine]	0.922 ± 0.21
Cn1c(=O)c2c(ncn2CC(=O)O)n(C)c1=O [Acefylline]	1.12 ± 0.41
CC(=O)N(CC(O)CO)c1c(I)c(C(=O)NCC(O)CO)c(I)c(C(=O)NCC(O)CO)c1I (centres undefined) [Iohexol]	1.06 ± 0.38
O=c1[nH]c(=O)n(C2CCCO2)cc1F (centres undefined) [Tegafur]	1.02 ± 0.41
COCC1=C(C(=O)OC(C)OC(=O)OC(C)C)N2C(=O)[C@@H](NC(=O)/C(=N\OC)c3csc(N)n3)[C@H]2SC1 (some centres undefined) [Cefpodoxime proxetil]	1.06 ± 0.52
CC(=O)c1ccc(S(=O)(=O)NC(=O)NC2CCCCC2)cc1 [Acetohexamide]	0.839 ± 0.25
CCOC(=O)C(C)(C)Oc1ccc(Cl)cc1 [Clofibrate]	2.62 ± 1.7
NNc1nncc2ccccc12 [Hydralazine hydrochloride]	1.14 ± 0.53
CN[C@H](CC(C)C)C(=O)N[C@H]1C(=O)N[C@@H](CC(N)=O)C(=O)N[C@H]2C(=O)N[C@H]3C(=O)N[C@H](C(=O)N[C@H](C(=O)O)c4cc(O)cc(O)c4-c4cc3ccc4O)[C@H](O)c3ccc(c(Cl)c3)Oc3cc2cc(c3O[C@@H]2O[C@H](CO)[C@@H](O)[C@H](O)[C@H]2O[C@H]2C[C@](C)(N)[C@H](O)[C@H](C)O2)Oc2ccc(cc2Cl)[C@H]1O [Vancomycin hydrochloride]	0.943 ± 0.23
COc1ccc(-c2cc(=S)ss2)cc1 [Anethole-trithione]	1.04 ± 0.42
Cc1onc(-c2c(F)cccc2Cl)c1C(=O)N[C@@H]1C(=O)N2[C@@H]1SC(C)(C)[C@@H]2C(=O)O [Flucloxacillin sodium]	1.05 ± 0.33
CCCC1C(=O)N2C(N(C)C)=Nc3ccc(C)cc3N2C1=O (centres undefined) [Azapropazone]	1.16 ± 0.34
CCC(=O)OCC(=O)[C@@]1(OC(=O)CC)[C@H](C)C[C@H]2[C@H]3[C@H]([C@@H](O)C[C@@]21C)[C@@]1(C)C=CC(=O)C=C1C[C@H]3Cl [Alclometasone dipropionate]	1.33 ± 0.61
CN(C)[C@@H]1C(O)=C(C(N)=O)C(=O)[C@@]2(O)C(O)=C3C(=O)c4c(O)cccc4[C@@](C)(O)[C@H]3[C@H](O)[C@@H]12 [Oxytetracycline dihydrate]	1.22 ± 0.44
NC[C@H]1O[C@H](O[C@H]2[C@H](O)[C@@H](O[C@H]3O[C@H](CO)[C@@H](O)[C@H](N)[C@H]3O)[C@H](N)C[C@@H]2N)[C@H](N)C[C@@H]1O [Tobramycin]	1.49 ± 0.73
CC1(C)S[C@@H]2[C@H](NC(=O)[C@H](N)c3ccccc3)C(=O)N2[C@H]1C(=O)O [Ampicillin trihydrate]	0.924 ± 0.41
CN1CCC(OC(c2ccccc2)c2ccccc2)CC1 [Diphenylpyraline hydrochloride]	1.02 ± 0.24
C[C@]12CCC(=O)C=C1CC[C@@H]1[C@@H]2[C@@H](O)C[C@@]2(C)[C@H]1CC[C@]2(O)C(=O)CO [Hydrocortisone base]	1.25 ± 0.65
CN(C(=O)C(Cl)Cl)c1ccc(OC(=O)c2ccco2)cc1 [Diloxanide furoate]	2.17 ± 1
CCC1(c2ccccc2)C(=O)NCNC1=O [Primidone]	0.835 ± 0.33
Cc1nnc(SCC2=C(C(=O)O)N3C(=O)[C@@H](NC(=O)Cn4cnnn4)[C@H]3SC2)s1 [Cefazolin sodium salt]	0.771 ± 0.24
CCN(CC)C(C)CN1c2ccccc2Sc2ccccc21 (centres undefined) [Ethopropazine hydrochloride]	0.571 ± 0.084
CN(C)CC/C=C1\c2ccccc2CSc2ccccc21 [Dosulepin hydrochloride]	1.15 ± 0.25
CC(=O)[C@H]1CC[C@H]2[C@@H]3CCC4=CC(=O)CC[C@]4(C)[C@H]3CC[C@]12C [Progesterone]	3.48 ± 3.4
O=C1CN(/N=C/c2ccc([N+](=O)[O-])o2)C(=O)N1 [Nitrofurantoin]	0.915 ± 0.35
CC1(C)O[C@@H]2C[C@H]3[C@@H]4C[C@H](F)C5=CC(=O)C=C[C@]5(C)[C@H]4[C@@H](O)C[C@]3(C)[C@]2(C(=O)CO)O1 [Flunisolide]	1.26 ± 0.42
CN(C)c1nc(N(C)C)nc(N(C)C)n1 [Altretamine]	0.998 ± 0.46
Cn1c([N+](=O)[O-])cnc1COC(N)=O [Ronidazole]	0.869 ± 0.18
